# Results from PubChem BioAssay AID1159580 (chemical genetic matrix, 2015).
# Where “and” joins values, the source holds several entries; their conditions need not be identical. Equal entries are not always repeated. About 2,000 (36%) of roughly 5,500 compounds were called active. Roughly 18% stayed inconclusive and do not appear here. This is one part of the list. A number with no mark means an inactive call. No stated cut-off is given here; in the data, active means normalized growth mostly below about 0.91 (no sharp cut-off); inconclusive means no clear call, values can overlap the other calls; inactive means mostly above about 0.92.
# Experiment: chemical genetic growth profiling, strain panel (AID 1159580);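 further: tested at 20 µM; growth read once vehicle control cultures reached saturation at 30 °C; 1 = growth at the plate median or of vehicle wells; lower values mean less growth of the strain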
# Conditions: S. cerevisiae deletion strains, growth OD
compound,measurement,setting,value
COc1ccc2c(c1)OC1(O)COc3cc(OC)c(OC)cc3C1=C2 (stereo unspecified),normalized growth,"locus YAL013W, strain DEP1, active compounds read low",0.99
same,normalized growth,"locus YAL021C, strain ccr4, active compounds read low",1
same,normalized growth,"locus YAL026C, strain drs2, active compounds read low",0.97
same,normalized growth,"locus YAL030W, strain snc1, active compounds read low",0.973
same,normalized growth,"locus YBL061C, strain skt5, active compounds read low",0.968
same,normalized growth,"locus YBR009C, strain hhf1, active compounds read low",1
same,normalized growth,"locus YBR021W, strain FUR4, active compounds read low",1.01
same,normalized growth,"locus YBR023C, strain chs3, active compounds read low",0.979
same,normalized growth,"locus YBR171W, strain sec66, active compounds read low",0.965
same,normalized growth,"locus YBR229C, strain ROT2, active compounds read low",1.01
same,normalized growth,"locus YBR231C, strain swc5, active compounds read low",0.939
same,normalized growth,"locus YBR279W, strain paf1, active compounds read low",0.984
same,normalized growth,"locus YCL011C, strain gbp2, active compounds read low",0.983
same,normalized growth,"locus YCL016C, strain dcc1, active compounds read low",1.01
same,normalized growth,"locus YCL029C, strain bik1, active compounds read low",0.981
same,normalized growth,"locus YCL069W, strain vba3, active compounds read low",0.988
same,normalized growth,"locus YCR088W, strain abp1, active compounds read low",0.978
same,normalized growth,"locus YDL005C, strain med2, active compounds read low",0.978
same,normalized growth,"locus YDL035C, strain GPR1, active compounds read low",0.974
same,normalized growth,"locus YDL040C, strain nat1, active compounds read low",0.971
same,normalized growth,"locus YDL074C, strain BRE1, active compounds read low",0.992
same,normalized growth,"locus YDL101C, strain DUN1, active compounds read low",1.02
same,normalized growth,"locus YDL134C, strain PPH21, active compounds read low",1.01
same,normalized growth,"locus YDL185W, strain tfp1, active compounds read low",0.983
same,normalized growth,"locus YDL192W, strain arf1, active compounds read low",0.977
same,normalized growth,"locus YDR001C, strain nth1, active compounds read low",0.98
same,normalized growth,"locus YDR069C, strain doa4, active compounds read low",0.961
same,normalized growth,"locus YDR101C, strain arx1, active compounds read low",0.972
same,normalized growth,"locus YDR137W, strain rgp1, active compounds read low",0.934
same,normalized growth,"locus YDR150W, strain NUM1, active compounds read low",1.01
same,normalized growth,"locus YDR159W, strain sac3, active compounds read low",0.897
same,normalized growth,"locus YDR162C, strain NBP2, active compounds read low",1.01
same,normalized growth,"locus YDR195W, strain ref2",0.992
same,normalized growth,"locus YDR297W, strain sur2, active compounds read low",0.978
same,normalized growth,"locus YDR318W, strain mcm21, active compounds read low",0.949
same,normalized growth,"locus YDR334W, strain swr1, active compounds read low",0.982
same,normalized growth,"locus YDR335W, strain msn5, active compounds read low",0.996
same,normalized growth,"locus YDR388W, active compounds read low",0.981
same,normalized growth,"locus YDR392W, strain spt3, active compounds read low",0.734 (active)
same,normalized growth,"locus YDR502C, strain sam2, active compounds read low",0.985
same,normalized growth,"locus YEL003W, strain gim4, active compounds read low",0.962
same,normalized growth,"locus YEL037C, strain rad23, active compounds read low",0.99
same,normalized growth,"locus YEL061C, strain CIN8 (second series), active compounds read low",0.978
same,normalized growth,"locus YEL061C, strain CIN8, active compounds read low",1
same,normalized growth,"locus YER015W, strain faa2, active compounds read low",0.993
same,normalized growth,"locus YER016W, strain bim1, active compounds read low",0.971
same,normalized growth,"locus YER110C, active compounds read low",0.976
same,normalized growth,"locus YER111C, strain swi4, active compounds read low",0.97
same,normalized growth,"locus YER155C, strain BEM2 (second series), active compounds read low",0.904
same,normalized growth,"locus YER155C, strain BEM2, active compounds read low",1
same,normalized growth,"locus YER167W, strain BCK2, active compounds read low",0.963
same,normalized growth,"locus YFR010W, strain ubp6, active compounds read low",0.965
same,normalized growth,"locus YGL078C, strain dbp3, active compounds read low",1.01
same,normalized growth,"locus YGL086W, strain mad1, active compounds read low",0.97
same,normalized growth,"locus YGL167C, strain pmr1, active compounds read low",0.985
same,normalized growth,"locus YGL173C, strain kem1, active compounds read low",0.94
same,normalized growth,"locus YGL227W, strain vid30, active compounds read low",0.978
same,normalized growth,"locus YGL240W, strain doc1, active compounds read low",0.942
same,normalized growth,"locus YGL248W, strain PDE1, active compounds read low",1.01
same,normalized growth,"locus YGL253W, strain hxk2, active compounds read low",0.929
same,normalized growth,"locus YGR078C, strain PAC10, active compounds read low",0.985
same,normalized growth,"locus YGR135W, strain pre9, active compounds read low",0.985
same,normalized growth,"locus YGR229C, strain SMI1, active compounds read low",0.967
same,normalized growth,"locus YGR252W, strain gcn5, active compounds read low",0.873
same,normalized growth,"locus YHR013C, strain ard1, active compounds read low",0.977
same,normalized growth,"locus YHR027C, strain rpn1, active compounds read low",0.986
same,normalized growth,"locus YHR030C, strain SLT2, active compounds read low",0.996 and 0.931
same,normalized growth,"locus YHR079C, strain IRE1 (second series), active compounds read low",0.972
same,normalized growth,"locus YHR079C, strain IRE1, active compounds read low",0.925
same,normalized growth,"locus YHR094C, strain hxt1, active compounds read low",0.989
same,normalized growth,"locus YHR129C, strain ARP1, active compounds read low",1.01
same,normalized growth,"locus YHR142W, strain chs7, active compounds read low",0.926
same,normalized growth,"locus YHR200W, strain rpn10, active compounds read low",0.972
same,normalized growth,"locus YIL066C, strain RNR3, active compounds read low",0.986
same,normalized growth,"locus YIL073C, strain SPO22, active compounds read low",0.895
same,normalized growth,"locus YIL125W, strain kgd1, active compounds read low",0.997
same,normalized growth,"locus YIR030C, strain dcg1, active compounds read low",0.987
same,normalized growth,"locus YJL092W, strain hpr5, active compounds read low",0.979
same,normalized growth,"locus YJL095W, strain BCK1 (second series), active compounds read low",0.98
same,normalized growth,"locus YJL095W, strain BCK1, active compounds read low",0.965 and 0.92
same,normalized growth,"locus YJL115W, strain asf1, active compounds read low",0.983
same,normalized growth,"locus YJL129C, strain trk1, active compounds read low",0.979
same,normalized growth,"locus YJL134W, strain LCB3, active compounds read low",1
same,normalized growth,"locus YJL154C, strain vps35, active compounds read low",0.977
same,normalized growth,"locus YJL164C, strain tpk1, active compounds read low",0.983
same,normalized growth,"locus YJL166W, strain qcr8, active compounds read low",0.948
same,normalized growth,"locus YJL168C, strain set2, active compounds read low",0.989
same,normalized growth,"locus YJL187C, strain SWE1 (second series), active compounds read low",1.01
same,normalized growth,"locus YJL187C, strain SWE1, active compounds read low",0.999
same,normalized growth,"locus YJR043C, strain POL32, active compounds read low",0.97
same,normalized growth,"locus YJR066W, strain TOR1, active compounds read low",0.9
